Results as given in ChEMBL document CHEMBL4513216, “Probing the Open Global Health Chemical Diversity Library for Multistage-Active Starting Points for Next-Generation Antimalarials” (ACS Infect Dis, 2020).
The campaign covered roughly 69,000 compounds. About 8,600 (12%) showed an effect of 50% or more. Shown is part of a subset that was picked to be rich in strong results.

test system: Plasmodium berghei; assay: Screen against P. berghei liver stage (PbLuc), transformed with Luciferase, at 10uM; type: functional, HepG2; conditions: tested at 10 uM

| Structure (SMILES) | INHIBITION [%] |
| --- | --- |
| Cn1ccc(C2CCCCN2C(=O)c2cccc(Cn3cccn3)c2)n1 (centres undefined) | 15 |
| Cc1ocnc1CNC(=O)Nc1ccc(N2CCOC(C)C2)cc1 (centres undefined) | 25.8 |
| O=C1CN(C(=O)c2cc3c(F)cc(Br)cc3[nH]2)CCN1 | -44.2 |
| Cn1cnc2c1CCN(CC(O)c1ccc3c(c1)OCCO3)C2 (centres undefined) | 42.6 |
| CN(C)CCNC(=O)C1Cc2nc(-c3ccsc3)sc2N1CC1CC1 (centres undefined) | -16.2 |
| COCCO[C@H]1CCN(c2cc(OC)ncn2)[C@H]1Cc1cccnc1 | 82.8 |
| Cc1nc(C)c(C)c(N2CCC(NCCOc3ccccc3)CC2)n1 | 77.8 |
| CC(Cc1cn(CCc2n[nH]c(=O)[nH]2)nn1)c1ccccc1 (centres undefined) | 18.5 |
| CC(NCc1cnn(C)c1)c1ccc(OCc2nccn2C)cc1 (centres undefined) | 49.5 |
| Cc1ncsc1C(=O)N1CC(C)Sc2ccccc21 (centres undefined) | 44 |
| Cc1cccc(NC2CCN(C(=O)Nc3ccccn3)CC2)n1 | 28.8 |
| Cc1noc([C@@]23CCO[C@@H]2CCN(C(=O)c2sccc2C)C3)n1 | -4.56 |
| COc1ccc(-c2ccc(C(=O)O)c(F)c2)c(F)c1 | 15.2 |
| O=C(NC1CC1)c1nc(Cn2c(C(F)F)nc3ccccc32)no1 | 54.8 |
| CN1CCCN(C(=O)c2csc3nc(-c4ccc(Cl)cc4)cn23)CC1 | 43.6 |
| CC(=O)N1CCCC(c2ccc(Br)cn2)C1 (centres undefined) | 29.2 |
| Nc1c(C(=O)C2CCCN(C(=O)C3CC3)C2)cnn1-c1ccc(F)cc1 (centres undefined) | 38.9 |
| CCN1CCCC1CNC(=O)Cc1c(C)n[nH]c1-c1ccc(F)cc1 (centres undefined) | 38.8 |
| CC(C)C[C@@H](N)C(=O)N(C)Cc1csc(C(C)C)n1 | -40.5 |
| Cn1cc(C(=O)CC2CCCN2C(=O)c2ccncc2F)cn1 (centres undefined) | 10 |
| COCCN1CCN(Cc2c(C)noc2C)Cc2ccc(C)nc21 | 33 |
| CN(C)c1nc2n(c(=O)n1)CCN2C(=O)Nc1ccc(Cl)c(Cl)c1 | 28.4 |
| Cc1cc(C)n(CC2CCCN2CCc2ccccn2)n1 (centres undefined) | 44.4 |
| CCOc1ncccc1CNC(=O)c1c(C)oc(C)c1C | 29.75 |
| O=C(c1cc[nH]n1)N(Cc1cccc(O)c1)CC1CC1 | 5.64 |
| CC(C)=CCN1C[C@@H](C(=O)O)C[C@H](C(=O)Nc2ccc(C)nc2)C1 | 28.5 |
| CNC(=O)N1C[C@@H]2C[C@H](C(=O)NCc3cccnc3)[C@H](C1)O2 | 7.65 |

| Structure (SMILES) | INHIBITION [%] |
| --- | --- |
| CN(C)S(=O)(=O)c1ccc(CNC(=O)c2cn3c(n2)CNCC3)cc1 | 39.9 |
| CCOc1ccc(Cl)c(C(=O)NCCS(N)(=O)=O)n1 | 35.3 |
| COc1ccc(CNC(C)c2cccc(Br)c2)c(OC)c1OC (centres undefined) | 70.5 |
| CC(C)c1nccn1C1CCCN(C(=O)C2=NN(C)C(=O)CC2)C1 (centres undefined) | 14.4 |
| c1cnn(Cc2nnc3n2CCCN(CC2CCOCC2)C3)c1 | 27.9 |
| O=S(=O)(NC1CCOC1)c1ccc(C(F)(F)F)nc1 (centres undefined) | 34.5 |
| COCCN(C)C[C@@H]1CN(C(=O)c2c(F)ccc(OC)c2F)C[C@@H]1CO | 84.4 |
| CCn1cnnc1CNC(=O)N(C)Cc1cccc(OC(F)F)c1 | 36.1 |
| CC(O)c1cn(CC2CCN(C(=O)CN(C)C(C)C)CC2)nn1 (centres undefined) | 8.51 |
| c1ccc2sc(CN3CCOC(Cn4cncn4)C3)nc2c1 (centres undefined) | 85.9 |
| O=C(CN1CCCC(c2ncc[nH]2)C1)NCCCN1CCCCCC1=O (centres undefined) | 45.4 |
| COc1ccc(CNC(C)Cn2cccn2)cc1F (centres undefined) | 59.4 |
| N#Cc1ccc(CN2CCN(C(=O)c3cc(C4CC4)[nH]n3)CC2)cc1 | 84.2 |
| CCn1c(CN(C)C)nnc1C1CCN(Cc2cccc(F)c2F)CC1 | 25 |
| CN(CCN1CCCC1=O)S(=O)(=O)CC1CCCC1 | 88 |
| COc1ccc(CN2CCOC(CCc3ccnc(N)c3)C2)cc1 (centres undefined) | 87.1 |
| CCC[C@@H]1CN(Cc2ccccc2C#N)C[C@H]1NC(C)=O | 17.5 |
| COCCN(Cc1ccoc1)C(=O)c1ccccc1Cl | -33.2 |
| CCn1cncc1CN1CCN(CC2(c3ccc(C)cc3)CC2)CC1 | -29.9 |
| Cc1cccc(CS(=O)(=O)c2nnc(N3CCOCC3)s2)c1 | 0 |
| O=C(CNc1cccc(S(=O)(=O)C(F)F)c1)NCc1ccco1 | 51.7 |
| Cc1ccc(NC2CCN(C(=O)c3ccc(F)cc3Cl)CC2)nn1 | 56.4 |
| CCn1c(SCC(=O)N2CCCC2)nc2cc(C)[nH]c2c1=O | 40 |
| O=C(Nc1cnn(COc2ccc(F)cc2Cl)c1)C1CC1 | 71.3 |
| CCCS(=O)(=O)c1ccc(N2CCC(Cc3ccccc3)CC2)nn1 | 23.7 |
| CCCc1cncnc1N1CCC(NCCc2nc(O)cc(O)n2)CC1 | 8.23 |
| O=C(c1cnc2ccccc2c1)N1CCCC(O)(CN2CCCC2)C1 (centres undefined) | 16.2 |
